About 79,000 compounds went through this panel and 15% of them were active in at least one assay; those are over-represented in the sample as a whole. Rule as the data show it: active = growth inhibition above about 70%; inactive = the rest.
Experiments:
[1] = NCI Yeast Anticancer Drug Screen. Data for the rad52 strain (AID 147);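 also: 0% = growth of vehicle-treated control cultures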; conditions: S. cerevisiae rad52 mutant growth inhibition, active compounds read high
Method in brief: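 Screen used a yeast mutant impaired in DNA repair. After compound exposure, growth was measured. Values reflect inhibition compared with vehicle-treated cells.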

[2] = NCI Yeast Anticancer Drug Screen. Data for the wt1 strain (AID 149);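 also: 0% = growth of vehicle-treated wt1 cultures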; conditions: S. cerevisiae wt1 strain (SPY 50644) growth inhibition, active compounds read high
Method in brief: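 Yeast wt1 strain exposed to compounds; growth inhibition measured relative to vehicle-treated controls.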

[3] = NCI Yeast Anticancer Drug Screen. Data for the rad50EPP+ strain (AID 151);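 also: 0% = growth of vehicle-treated control cultures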; conditions: S. cerevisiae rad50 mutant strain, active compounds read high
Method in brief: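 Exposing the rad50EPP+ strain to each compound, growth was compared with vehicle-only cultures to give inhibition.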

[4] = NCI Yeast Anticancer Drug Screen. Data for the mgt1 strain (AID 153); conditions: S. cerevisiae mgt1 mutant growth inhibition, active compounds read high
Method in brief: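 Genetically defined yeast (mgt1) treated with compound; inhibition of growth expressed against vehicle-treated controls.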

[5] = NCI Yeast Anticancer Drug Screen. Data for the rad50 strain (AID 155);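 also: 0% = growth of vehicle-only cultures of the same strain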; conditions: S. cerevisiae rad50 strain growth inhibition, active compounds read high
Method in brief: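 Yeast carrying a defined DNA repair defect were exposed to test compounds, and growth was compared with vehicle-treated controls to give percent inhibition.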

[6] = NCI Yeast Anticancer Drug Screen. Data for the mec2-1 strain (AID 157); conditions: S. cerevisiae mec2-1 strain, active compounds read high
Method in brief: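 Readout is yeast growth inhibition, normalised to vehicle-treated controls, in the mec2-1 strain exposed to compound.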

[7] = NCI Yeast Anticancer Drug Screen. Data for the rad14 strain (AID 159);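 also: 0% = growth of vehicle-treated control cultures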; conditions: S. cerevisiae rad14 strain growth inhibition, active compounds read high
Method in brief: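 Yeast cells carrying a defined DNA-repair defect were exposed to compounds, and growth inhibition was calculated relative to vehicle-treated control cultures.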

[8] = NCI Yeast Anticancer Drug Screen. Data for the sgs1 mgt1 strain (AID 161);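 also: 0% = growth of cultures given vehicle only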; conditions: S. cerevisiae sgs1 mgt1 strain, active compounds read high
Method in brief: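 Yeast cells carrying a defined DNA-repair defect were exposed to test compounds. Growth inhibition was measured relative to vehicle-treated controls.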

[9] = NCI Yeast Anticancer Drug Screen. Data for the CLN2oe strain (AID 163);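 also: 0% = growth of vehicle-only control cultures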; conditions: S. cerevisiae CLN2oe strain, active compounds read high
Method in brief: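 Values reflect how much compound exposure reduced yeast growth, referenced to vehicle-exposed cells. Assay organism is a strain with a defined genetic change affecting cell-cycle control.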

[10] = NCI Yeast Anticancer Drug Screen. Data for the cln2 rad14 strain (AID 165);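 also: 0% = growth equal to vehicle treated cultures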; conditions: S. cerevisiae cln2 rad14 strain, active compounds read high
Method in brief: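 Relative to vehicle controls, growth inhibition of compound-treated cln2 rad14 yeast was recorded.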

[11] = NCI Yeast Anticancer Drug Screen. Data for the bub3 strain (AID 167); conditions: S. cerevisiae bub3 mutant strain, active compounds read high
Method in brief: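 Compounds were applied to a genetically altered yeast strain carrying a cell-cycle control defect. Growth inhibition was scored against vehicle-treated controls.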

[12] = NCI Yeast Anticancer Drug Screen. Data for the wt2 strain (AID 169);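 also: 0% = growth of vehicle-treated yeast cultures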; conditions: S. cerevisiae wt2 strain growth inhibition, active compounds read high
Method in brief: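 Values express reduction in yeast growth under compound treatment, referenced to vehicle-treated cells.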

[13] = NCI Yeast Anticancer Drug Screen. Data for the mlh1 strain (AID 171);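 also: 0% = growth of vehicle-treated control cultures of the same strain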; conditions: S. cerevisiae mlh1 strain growth inhibition, active compounds read high
Method in brief: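 Steps: expose the defined-mutant yeast strain to compound; expose a parallel culture to vehicle; measure growth; express compound effect as inhibition relative to the vehicle culture.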

[14] = NCI Yeast Anticancer Drug Screen. Data for the sgs1 strain (AID 173);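 also: 0% = growth of vehicle-only control cultures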; conditions: S. cerevisiae sgs1 mutant, active compounds read high
Method in brief: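 Treat defined-mutant yeast with compound; measure growth; calculate inhibition relative to vehicle-treated cells.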

[15] = NCI Yeast Anticancer Drug Screen. Data for the mlh1 rad18 strain (AID 175); conditions: S. cerevisiae mlh1 rad18 strain growth inhibition, active compounds read high
Method in brief: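 Test agents were incubated with a yeast strain of defined genotype (DNA damage repair defect). Inhibition of growth was derived by comparison with vehicle-exposed cultures.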

[16] = NCI Yeast Anticancer Drug Screen. Data for the rad18 strain (AID 177); conditions: S. cerevisiae rad18 mutant growth inhibition, active compounds read high
Method in brief: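 A genetically defined yeast mutant impaired in DNA damage repair was treated with test compounds, then its growth was measured against cultures receiving vehicle alone.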

[17] = at 5.0 µM (retest, dose inferred, filed as 0.5)
[18] = at 50.0 µM (retest, dose inferred, filed as 5.0)

Measured: growth inhibition

COC(=O)C1=C(C(=O)OC)CC(n2nnc(C(=O)OC)c2C(=O)OC)=CC1
inactive: [1]; at 1.2 µM -1% | [1]; at 3.7 µM 1% | [1]; at 11.0 µM 2% | [1]; at 33.0 µM 0% | [1]; at 100.0 µM -2% | [2]; at 1.2 µM 0% | [2]; at 3.7 µM 0% | [2]; at 11.0 µM -1% | [2]; at 33.0 µM -1% | [2]; at 100.0 µM -2% | [3]; at 1.2 µM -2% | [3]; at 3.7 µM -2% | [3]; at 11.0 µM -3% | [3]; at 33.0 µM -3% | [3]; at 100.0 µM 1% | [4]; at 1.2 µM -1% | [4]; at 3.7 µM 1% | [4]; at 11.0 µM -2% | [4]; at 33.0 µM -2% | [4]; at 100.0 µM -6% | [5]; at 1.2 µM -1% | [5]; at 3.7 µM -3% | [5]; [17] -1% | [5]; at 11.0 µM -3% | [5]; at 33.0 µM -2% | [5]; [18] 0% | [5]; at 50.0 µM 43.4% | [5]; at 100.0 µM -4% | [6]; at 1.2 µM -4% | [6]; at 3.7 µM -6% | [6]; [17] -1% | [6]; at 11.0 µM -5% | [6]; at 33.0 µM -4% | [6]; [18] -1% | [6]; at 50.0 µM 1.2% | [6]; at 100.0 µM -9% | [7]; at 1.2 µM 0% | [7]; at 3.7 µM 3% | [7]; at 11.0 µM 4% | [7]; at 33.0 µM 3% | [7]; at 100.0 µM 1% | [8]; [17] 6% | [8]; [18] -6% | [8]; at 50.0 µM 0.5% | [9]; at 1.2 µM -7% | [9]; at 3.7 µM -3% | [9]; at 11.0 µM -4% | [9]; at 33.0 µM -1% | [9]; at 100.0 µM -7% | [10]; [17] -2% | [10]; [18] -2% | [10]; at 50.0 µM -9.5% | [11]; at 1.2 µM -4% | [11]; at 3.7 µM -4% | [11]; [17] -1% | [11]; at 11.0 µM -3% | [11]; at 33.0 µM -6% | [11]; [18] 1% | [11]; at 50.0 µM -4.1% | [11]; at 100.0 µM -2% | [12]; at 1.2 µM -1% | [12]; at 3.7 µM -2% | [12]; at 11.0 µM -1% | [12]; at 33.0 µM -2% | [12]; at 100.0 µM -3% | [13]; at 1.2 µM -1% | [13]; at 3.7 µM -2% | [13]; at 11.0 µM -2% | [13]; at 33.0 µM -1% | [13]; at 100.0 µM -3% | [14]; at 1.2 µM -1% | [14]; at 3.7 µM -1% | [14]; at 11.0 µM -2% | [14]; at 33.0 µM -2% | [14]; at 100.0 µM 0% | [15]; [17] -2% | [15]; [18] 44% | [15]; at 50.0 µM 4.4% | [16]; at 1.2 µM 0% | [16]; at 3.7 µM 1% | [16]; at 11.0 µM 0% | [16]; at 33.0 µM -1% | [16]; at 100.0 µM 1%
